Screening data (PubChem BioAssay)
Dyrk1A ADPGlo: blocks rat Dyrk1A kinase activity. Q63470. ADP-Glo luminescence, NFATc1 peptide. inhibition, % at 12.5 µM. hit rate 0.43% among 310,000. AID 504441; in the data active means inhibition above about 50%;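 further: plate controls were vehicle with enzyme for no effect and no enzyme for full effect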
esBAF inh: blocks esBAF chromatin remodeling in mouse ES cells | reporter increase, % at 12.5 µM | AID 602393 | Bmi1-luciferase knock-in reporter, 24 h; 100% = twice the neutral-well signal | hit rate 2% among 350,000; in the data active means activation above about 40%;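 further: 0% = median of the plate's neutral control wells and 100% = double that signal; a rise in the Bmi1 reporter signal indicates esBAF inhibition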
dFosB act: activators of mouse delta FosB homodimer | purified delta FosB, TAMRA-CDK5 oligo fluorescence polarization; percent of positive-control signal above neutral wells | P13346 | activation, % at 25 µM | hit rate 0.99% among 340,000 | AID 493131;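 active means mean activation above about 17%, with every replicate also reaching it, limit read from the data, passing the limit was not always enough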
SMARCA2 act: increases SMARCA2 function in MMTV reporter cells | activation, % at 9.1 µM | hit rate 1% among 370,000 | AID 652017 | MG213 cells, MMTV-luciferase reporter, dexamethasone, overnight; in the data active means activation above about 7.8%;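 further: 0% = vehicle wells and 100% = reference activator wells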
CDK5 p35 inh: CDK5/p35 (human) kinase inhibition; Recombinant CDK5/p35, ADP-Glo luminescence, 60 min; inhibition, % at 10 µM; hit rate 0.01% among 330,000;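 active means highest replicate inhibition of at least 50% and at least 75% of replicates reaching 50%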;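 further: plate controls were DMSO neutral control for no effect and GW8510 at 10 µM for full effect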
Target sequence (Q00535 whole entry, looked up): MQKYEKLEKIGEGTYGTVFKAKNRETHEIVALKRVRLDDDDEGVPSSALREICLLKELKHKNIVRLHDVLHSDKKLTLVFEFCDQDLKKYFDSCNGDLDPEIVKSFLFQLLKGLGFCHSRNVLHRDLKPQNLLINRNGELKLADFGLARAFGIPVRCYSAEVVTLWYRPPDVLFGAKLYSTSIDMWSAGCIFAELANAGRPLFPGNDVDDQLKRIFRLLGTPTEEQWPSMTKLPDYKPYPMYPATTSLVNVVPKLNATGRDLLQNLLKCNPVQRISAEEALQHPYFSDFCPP
Target sequence (Q15078 whole entry, looked up): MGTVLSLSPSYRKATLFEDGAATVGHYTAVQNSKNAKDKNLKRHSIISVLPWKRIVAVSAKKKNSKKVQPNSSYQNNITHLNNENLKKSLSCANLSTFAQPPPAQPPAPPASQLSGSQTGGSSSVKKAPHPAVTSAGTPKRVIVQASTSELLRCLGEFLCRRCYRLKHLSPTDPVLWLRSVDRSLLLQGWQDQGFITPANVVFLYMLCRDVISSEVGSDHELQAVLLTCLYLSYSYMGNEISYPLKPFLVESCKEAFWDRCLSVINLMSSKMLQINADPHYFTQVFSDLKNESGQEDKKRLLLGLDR
Rtt109 HAT inh: inhibitors of Candida albicans Rtt109/Vps75 histone acetyltransferase. Q5AAJ8. purified Rtt109/Vps75, ThioGlo CoA-SH fluorescence, 4 h. inhibition, % at 34.9 µM. AID 540336. hit rate 0.16% among 330,000;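 active means inhibition of at least 50% in every replicate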
The depositor's hits bear a star; ? = inconclusive; . = no result given. The list is not random: actives were taken first. Their share in the collection is about 3.2%.

SMILES	Dyrk1A ADPGlo	esBAF inh	dFosB act	SMARCA2 act	CDK5 p35 inh	Rtt109 HAT inh
C[C@H](CO)N1C[C@H](C)[C@H](CN(C)C(=O)Nc2ccc3c(c2)OCO3)Oc2ccc(NC(=O)Cc3ccccc3)cc2CC1=O	.	2	.	.	.	.
COc1ccccc1-c1cnc(C(O)c2ccc(C)cc2)[nH]1 (stereo unspecified)	.	55*	.	0	.	.
O=C(Nc1ccccc1C(F)(F)F)c1cc2ccccc2o1	0	52*	13	2	1	3
O=C(C[C@@H]1C[C@H]2c3cc(NS(=O)(=O)c4ccc(F)cc4)ccc3O[C@H]2[C@@H](CO)O1)N1CCOCC1	.	-1	.	.	.	.
CC(C)n1c(O)c(N=NC(=O)c2ccccc2NS(=O)(=O)c2cccs2)c2ccccc21	0	.	30*	-1	2	5
COCC(=O)Nc1ccc2c(c1)OC[C@H](C)N(Cc1ccccc1OC)C[C@H](C)[C@H](OC)CN(C)C2=O	.	-1	.	.	.	.
Cn1nnc(NC(=O)c2ccc(C(C)(C)C)cc2)n1	1	46*	7	6	2	-7
Cc1ccc(OC(=O)N2CCOCC2)cc1	4	22	-4	0	1	2
CS(=O)(=O)NCCSCc1ccco1	.	-7	2	0	5	53*
O=C(C1CCOCC1)N1CC[C@@H]2[C@H](CO)Nc3ccc(-c4ccc(F)cc4)cc3[C@@H]21	.	-4	.	.	.	.
CCc1sc(N2C(=O)C3C4CCC(C4=C(C)C)C3C2=O)nc1-c1ccccc1 (stereo unspecified)	2	54*	-4	-1	0	-3
O=C(C[C@H]1C[C@@H]2c3cc(NC(=O)NC4CCCC4)ccc3O[C@@H]2[C@H](CO)O1)NCc1cc(F)ccc1F	.	2	.	.	.	.
O=C(Nc1ccc2c(c1)OCCO2)c1cccc(Cl)c1Cl	.	88*	6	1	0	7
O=C(O)/C=C/C(=O)Nc1ccc(S(=O)(=O)N2CCCC2)cc1	-2	.	-1	-4	0	64*
O=C(CC1CC1)Nc1ccc2c(c1)[C@@H]1C[C@@H](CC(=O)N3CCc4ccccc4C3)O[C@@H](CO)[C@@H]1O2	.	16	.	.	.	.
COc1cc(CNc2nc3c(C)cc(C)cc3s2)ccc1O	2	3	-8	0	-2	4
COc1ccc(CNC(=O)c2ccc3ccccc3n2)cc1	.	82*	4	4	1	-6
OC[C@@H]1CCCN1Cc1cn(-c2ccccc2)nc1-c1ccc2c(c1)OCO2	11	8	-2	1	5	33
COc1ccccc1C(=O)Nc1ccc2c(c1)C(=O)N(C)C[C@@H](OC)[C@H](C)CN(C)[C@@H](C)CO2	.	4	.	.	.	.
CSc1nsc(SCC(=O)N2CCCCC2)n1	-5	51*	-5	3	-2	-10
O=C(Nc1ccc(F)cc1)N1C[C@H]2[C@@H](c3ccccc31)[C@H](CO)N2C(=O)c1ccccc1F	.	9	.	.	.	.
O=C(Nc1ccc(Cl)cc1)c1csc(COCCO)n1	.	53*	.	5	.	.
CC(C)C#Cc1ccc2c(c1)O[C@H](CN(C)C(=O)C1CC1)[C@@H](C)CN([C@H](C)CO)S2(=O)=O	.	8	.	.	.	.
COc1ccc(C(=O)NCCc2c[nH]c3ccccc23)cc1	-3	54*	-2	3	0	-3
CC(=O)c1cnc2c(-c3ccc(Cl)cc3)cnn2c1C	-3	75*	-8	-4	-1	5
SMILES	Dyrk1A ADPGlo	esBAF inh	dFosB act	SMARCA2 act	CDK5 p35 inh	Rtt109 HAT inh
Cc1ccccc1NC(=S)c1nc2ccccc2[nH]1	3	49*	-3	0	0	34
C[C@H]1CN([C@@H](C)CO)C(=O)Cc2cc(NC(=O)CCCN(C)C)ccc2O[C@@H]1CN(C)S(=O)(=O)c1ccccc1	.	0	.	.	.	.
CC/C(=N\Nc1nncc2ccccc12)c1ccc(F)cc1	-4	41*	-11	5	-3	1
COc1ccc(/C=N/N=C2/NC(=O)C(CC(=O)NC(N)=O)S2)cc1 (stereo unspecified)	-2	.	19*	-1	0	-12
S=c1[nH]nc(Nc2cccc(Cl)c2)s1	4	.	0	-2	1	0
Nc1nc(Nc2cccc(F)c2)nc(NCc2ccco2)c1[N+](=O)[O-]	3	.	23*	-1	4	1
Nc1nc(NCC(=O)O)nc(NCc2ccccc2)c1[N+](=O)[O-]	-2	5	3	-1	-1	-5
Cc1ccc(-c2csc(N)n2)cc1	3	43*	-10	4	-2	-1
O=C(N/N=C\c1cn(-c2ccccc2)nc1-c1ccccc1)c1ccc2c(c1)OCO2	5	44*	1	0	1	-4
CN1c2ccsc2/C(=N/Nc2ccccc2)CS1(=O)=O	11	58*	-8	-1	0	0
C[C@@H]1CCCCO[C@H](CN(C)C(=O)Nc2cccc3ccccc23)[C@@H](C)CN([C@@H](C)CO)C(=O)c2cc(NC(=O)CCC(F)(F)F)ccc2O1	.	4	.	.	.	.
CN(C)CCCN(C(=O)COc1ccc(Cl)cc1)c1nc2cc3c(cc2s1)OCCO3	8	-10	?	-2	1	8
COc1ccc(/C=N\NC(=O)c2ccccc2F)cc1COc1ccc(F)cc1	-3	-5	-1	-1	1	0
CN(C(=O)c1ccc2c(c1)OCO2)C1(C)CCS(=O)(=O)C1 (stereo unspecified)	-1	-8	1	-2	2	2
COc1cccc(NC(=O)Nc2nnc(N3C(C)CCCC3C)s2)c1 (stereo unspecified)	-3	17	4	4	-2	-2
Cc1ccc(NC(=O)COC(=O)c2ccc(S(=O)(=O)N3CCCCC3)cc2)cc1	2	-8	2	2	1	4
N#CC1CC(c2ccccc2)=NN1c1ccccc1[N+](=O)[O-] (stereo unspecified)	-2	52*	3	6	0	-3
CO[C@@H]1CN(C)C(=O)c2cc(NC(=O)Nc3ccccc3)ccc2OC[C@H](C)N(C(=O)CN(C)C)C[C@@H]1C	.	3	.	.	.	.
Cc1cccc(NC(=S)NCCC(C)C)c1	0	.	-1	2	1	5
COc1ccccc1CNC(=O)C[C@@H]1C[C@@H]2c3cc(NC(=O)c4ccc5c(c4)OCO5)ccc3O[C@@H]2[C@H](CO)O1	.	1	.	.	.	.
N#C/C(=C\c1ccc[nH]1)C(=O)Nc1ccccc1F	3	71*	9	2	1	3
N/C(=N\OC(=O)COc1ccc(Cl)cc1Br)c1cccnc1	4	.	10	4	0	4
Cc1ccccc1NC(=O)NCCc1nc2ccccc2[nH]1	0	2	-8	-1	0	-4
O=C(Cn1nc(C(=O)O)c2ccccc2c1=O)Nc1cccc(S(=O)(=O)N2CCOCC2)c1	5	1	-19	0	-2	-7
CNC[C@H]1Oc2ccc(NC(=O)NC3CCCCC3)cc2CC(=O)N([C@@H](C)CO)C[C@H]1C	.	0	.	.	.	.
COc1ccc(-c2cn(CC[C@H]3CC[C@@H](NC(=O)NC(C)C)[C@H](CO)O3)nn2)cc1	.	-1	.	.	.	.
